Laboratory results reported in PubChem BioAssay (NCATS).
Records with an inconclusive call do not appear. A call without a number means that no potency is given here. The source made the active and inactive calls. Calls follow the shape of the dose curve; as a rule, active = well fitted cell-killing curve with a large enough effect; inconclusive = small, poorly fitted or top-dose-only effect, or effect the other way; inactive = no such curve, though single readings can be large or run the other way.
Potency is read from the fitted curve at half-maximal effect.

Experiment: Quantitative High-Throughput drug screen in 47 multiple myeloma cell lines against the NCATS MIPE library collection: RPMI8226_ATCC cell viability assay (AID 1919871); also: nearly all actives have a fitted effect of over 30% in size
Conditions: RPMI8226 myeloma viability, CellTiter-Glo ATP luminescence, 48 h; series mostly up to 45.8 µM
Excerpt: PI: Beverly A. Mock Ph.D.
Laboratory of Cancer Biology and Genetics,
Center for Cancer Research, National Cancer Institute,
National Institute of Health, Bethesda, Maryland
Drug resistance and disease progression are common in multiple myeloma (MM) patients, underscoring the need for new therapeutic combinations. […] We hypothesized that effective combinations would reduce MYC expression and enhance p16 activity. […] These preclinical data identify potentially useful drug combinations for evaluation in drug-resistant MM and reveal potential mechanisms of combined drug sensitivity.
Described herein is the primary MIPE qHTS used to cherrypick compounds. Validated compounds were then further tested for potential synergistic activiy.
[1] Peat TJ, Gaikwad SM, Dubois W, Gyabaah-Kessie N, Zhang S, Gorjifard S, Phyo Z, Andres M, Hughitt VK, Simpson RM, Miller MA, Girvin AT, Taylor A, Williams D, D'Antonio N, Zhang Y, Rajagopalan A, Flietner E, Wilson K, Zhang X, Shinn P, Klumpp-Thomas C, McKnight C, Itkin Z, Chen L, Kazandijian D, Zhang J, Michalowski AM, Simmons JK, Keats J, Thomas CJ, Mock BA. Drug combinations identified by high-throughput screening promote cell cycle transition and upregulate Smad pathways in myeloma. Cancer Lett. 2023 Aug 1;568:216284. doi: 10.1016/j.canlet.2023.216284. Epub 2023 Jun 24. PMID: 37356470; PMCID: PMC10408729.
SEQUENCE No. (e.g., 1, 2, 3, etc.); […] (e.g., Cells, Incubation, Reagent, etc.); VALUE and DESCRIPTION.
1; Cells; 5 uL; white, solid bottom 1536-well Greiner assay plate.
2; Compounds; 23 nL; Kalypsis pin tool (Wako USA) equipped with a 1536-well pin head to transfer to the assay plates.
3; Incubation; 48 hours; 37C incubation.
4; Reagent;5uL; CellTiter Glo (Promega).
5; Detector; 425V; Luminescence; Viewlux PerkinElmer.
NOTES (numbers refer to Sequence numbers above)
1. The cell-based screening methods employed in this study were like those previously published. Briefly, the corresponding myeloma cell lines were screened in 1,536-well plates with 500 cells, 5-uL per well for inhibition of cell viability (assessed by measuring ATP levels with CellTiterGlo).
2. NCATS MIPE 4.0 library of approved and investigational drugs were added using the Kalypsis pin tool. Wells treated with DMSO only for 100% viability and media only for 0% viability were used as controls.
3. The assay plates were covered and incubated for 48 hours in a 37C, 5% CO2 incubator with controlled humidity.
4. After 48 hours, CellTilter-GloTM luminescent substrate mix (Promega) reagent was added to the assay plate and plates we incubated for 5 min at room temperature.
5. Signal was measured as median relative luminescence units on a ViewLux (PerkinElmer) multiplate reader.
[1] Heske CM, Davis MI, Baumgart JT, Wilson K, Gormally MV, Chen L, Zhang X, Ceribelli M, Duveau DY, Guha R, Ferrer M, Arnaldez FI, Ji J, Tran HL, Zhang Y, Mendoza A, Helman LJ, Thomas CJ. Matrix Screen Identifies Synergistic Combination of PARP Inhibitors and Nicotinamide Phosphoribosyltransferase (NAMPT) Inhibitors in Ewing Sarcoma. Clin Cancer Res. 2017 Dec 1;23(23):7301-7311. doi: 10.1158/1078-0432.CCR-17-1121. Epub 2017 Sep 12. PMID: 28899971; PMCID: PMC6636827.
In the case of `CC[C@H]1OC(=O)[C@H](C)[C@@H](O[C@H]2C[C@@](C)(OC)[C@@H](O)[C@H](C)O2)[C@H](C)[C@@H](O[C@@H]2O[C@H](C)C[C@H](N(C)C)[C@H]2O)[C@](C)(O)C[C@H](C)C(=NOCOCCOC)[C@H](C)[C@@H](O)[C@]1(C)O`, the Potency is reported as 4.69 µM (active). For `CC(C)C[C@@H](N)[C@H](O)C(=O)N[C@H](C(=O)N[C@H](C(=O)N[C@@H](CC(=O)O)C(=O)O)C(C)C)C(C)C`, the Potency was “inactive”. In the case of `COc1ccc(-c2nc3ccc(C4=NNC(=O)CC4C)cc3[nH]2)cc1` (stereo not given), the Potency is reported as “inactive”. For `NC(=O)c1nnn(Cc2cc(Cl)c(C(=O)c3ccc(Cl)cc3)c(Cl)c2)c1N`, the Potency was 14.8 µM (active). With `O=C(O)C1=CC(O)C(O)[C@H](O)C1` (stereo not given in full) the Potency was “inactive”. With `CC[C@]1(O)C[C@H]2CN(CCC3=c4ccccc4=N[C]3[C@@](C(=O)OC)(c3cc4c(cc3OC)N(C)[C@H]3[C@@](O)(C(N)=O)[C@H](O)[C@]5(CC)C=CCN6CC[C@]43[C@@H]65)C2)C1` the Potency was 0.132 µM (active). For `Cc1cnc(CNC(=O)c2c(=O)c3ccc(N4CCCN(C)CC4)nc3n3c2sc2ccccc23)cn1`, the Potency was 8.12 µM (active). With `COc1ccnc(CS(=O)c2nc3ccc(OC(F)F)cc3[nH]2)c1OC` (stereo not given) the Potency was “inactive”. For `c1ccc(-c2oc3ncnc(NC[C@@H]4CCCO4)c3c2-c2ccccc2)cc1`, the Potency was 23.5 µM (active). With `Nc1[nH]nc2nnc(-c3c(-c4ccccc4)nn4ccccc34)cc12` the Potency was “inactive”. In the case of `C[C@@H](N)c1ccc(C(=O)Nc2ccnc3[nH]ccc23)cc1`, the Potency is reported as “inactive”. For `COc1cc(N2CCN(C)CC2)ccc1Nc1nc(N)c(C(=O)c2c(Cl)cccc2Cl)s1`, the Potency was “inactive”. With `COc1nccc(-c2c(-c3ccc(F)cc3)ncn2C2CCC(O)CC2)n1` (stereo not given) the Potency was 1.18 µM (active). For `CN1CCC(COc2cnc(-c3cccc(Cn4nc(-c5cccc(C#N)c5)ccc4=O)c3)nc2)CC1`, the Potency was “inactive”. With `CCC[C@H](N[C@@H](C)C(=O)N1[C@@H]2CCCC[C@H]2C[C@H]1C(=O)O)C(=O)OCC` the Potency was 9.35 µM (active). In the case of `CC[C@H](C)n1cc(C)c2c(C(=O)NCc3c(C)cc(C)[nH]c3=O)cc(-c3ccc(N4CCNCC4)nc3)cc21`, the Potency is reported as 26.4 µM (active). For `CC1=C[C@@H]2[C@@H]([C@@H](O)C[C@@]3(C)[C@H]2C[C@@H](C)[C@]3(O)C(=O)CO)[C@@]2(C)Cc3cnn(-c4ccccc4)c3C=C12`, the Potency was 0.0264 µM (active). In the case of `CO[C@H]1O[C@@H]2O[C@@]3(C)CC[C@@H]4[C@@H](C)CC[C@@H]([C@H]1C)[C@@]24OO3`, the Potency is reported as 0.833 µM (active). For `CCC(=O)OCC(=O)[C@@]1(OC(=O)CC)[C@@H](C)C[C@@H]2[C@H]3CCC4=CC(=O)C=C[C@]4(C)[C@@]3(F)[C@@H](O)C[C@@]21C`, the Potency was 0.418 µM (active). In the case of `CN[C@@H]1CN(c2ccc3c(=O)c(C(=O)O)cn(-c4nccs4)c3n2)C[C@@H]1OC`, the Potency is reported as 12.9 µM (active). With `Cc1ccc(S(=O)(=O)OCC(=O)Nc2ccc(C(=O)O)c(O)c2)cc1` the Potency was “inactive”. For `CN(C)S(=O)(=O)c1ccc2c(c1)C(=Cc1cc3c([nH]1)CCCC3)C(=O)N2`, the Potency was 7.43 µM (active). With `CC[C@H](C=C[C@@H](C)[C@H]1CC[C@H]2[C@@H]3CC=C4C[C@@H](O)CC[C@]4(C)[C@@H]3CC[C@]12C)C(C)C` the Potency was “inactive”. With `CC1=C(CC(=O)O)c2cc(F)ccc2C1=Cc1ccc(S(C)=O)cc1` (stereo not given) the Potency was “inactive”. For `CN(C)CCN(Cc1ccc(Cl)cc1)c1ccccn1`, the Potency was “inactive”. With `CO[C@H]1/C=C\O[C@@]2(C)Oc3c(C)c(O)c4c(O)c(c5c(nc6cc(C)ccn65)c4c3C2=O)NC(=O)C(C)=CC=C[C@H](C)[C@H](O)[C@@H](C)[C@@H](O)[C@@H](C)[C@H](OC(C)=O)[C@H]1C` the Potency was 20.9 µM (active). With `CN1CCN(c2ncc(-c3cc(Cl)cc(Cl)c3Cl)c(N)n2)CC1` the Potency was “inactive”. With `CC1CNc2c(cccc2S(=O)(=O)N[C@@H](CCCN=C(N)N)C(=O)N2CC[C@@H](C)C[C@@H]2C(=O)O)C1` (stereo not given in full) the Potency was “inactive”. With `O=c1[nH]c(=O)n([C@H]2C[C@@H](O)[C@@H](CO)O2)cc1C(F)(F)F` the Potency was 3.72 µM (active). With `OC[C@H]1O[C@@H](O[C@H]2[C@@H](O)[C@@](O)(CO)O[C@@H]2CO)[C@H](O)[C@@H](O)[C@@H]1O` the Potency was “inactive”. In the case of `CCCCc1ccc(NS(=O)(=O)c2ccc(C)c(C(=O)N3CCN(c4cccc(C)c4C)CC3)c2)cc1`, the Potency is reported as 20.9 µM (active). With `O=C(CO)N1CCC(c2[nH]nc(-c3ccc(Cl)cc3)c2-c2ccncn2)CC1` the Potency was “inactive”. For `COC1CCC(C(=O)c2ccc3nc4c(cc3c2)CCCO4)CC1` (stereo not given), the Potency was 20.9 µM (active). With `OC1CCC(Nc2ncc3nc(Nc4c(F)cc(F)cc4F)n([C@@H]4CCOC4)c3n2)CC1` (stereo not given in full) the Potency was “inactive”. In the case of `Cc1cn([C@@H]2C[C@@H](O)[C@H](CO)O2)c(=O)[nH]c1=O`, the Potency is reported as “inactive”. In the case of `CC(=O)NCCC(=O)N[C@@H](CCC(N)=O)C(=O)N[C@@H](CO)C(=O)N[C@@H](CCC(N)=O)C(=O)N[C@@H](CCC(N)=O)C(=O)N[C@H](C(=O)N[C@@H](Cc1ccccc1)C(=O)N[C@]1(C)CCCCCCC=CCCC[C@@](C)(C(=O)N[C@@H](CCC(N)=O)C(=O)N[C@@H](CC(N)=O)C(N)=O)NC(=O)[C@H](CC(C)C)NC(=O)[C@H](CC(C)C)NC(=O)[C@@H](CCCNC(=N)N)NC(=O)[C@H](Cc2c[nH]c3ccccc23)NC(=O)[C@H](CC(C)C)NC(=O)[C@H](CC(N)=O)NC1=O)[C@H](C)O`, the Potency is reported as 9.35 µM (active). In the case of `Cc1ccccc1C(C(=O)NC1CCCCC1)N(C(=O)CNc1ccc(C#N)cc1)c1cccc(F)c1` (stereo not given), the Potency is reported as 23.5 µM (active). In the case of `CCc1cccc(CC)c1NC(=O)N1Cc2[nH]nc(NC(=O)c3ccc(N4CCN(C)CC4)cc3)c2C1`, the Potency is reported as 18.7 µM (active). In the case of `O=C1Nc2ccc(I)cc2C1=Cc1cc(Br)c(O)c(Br)c1`, the Potency is reported as “inactive”. For `CS(=O)(=O)c1ccc(C2=C(c3ccccc3)C(=O)OC2)cc1`, the Potency was “inactive”.
